# Data reported in PubChem BioAssay (Tox21).
# Inconclusive results are not listed. Unmarked numbers belong to inactive results. Activity calls are given as the source filed them. Calls follow the shape of the dose curve; as a rule, active = well fitted curve in the direction sought with a large enough effect in the repeat runs; inconclusive = weak or mixed curves; inactive = no such curve, though single readings can be large; an effect the other way counts as inactive or inconclusive.
# Test system: not listed separately
# Assay: qHTS assay to identify small molecule antagonists of the constitutive androstane receptor (CAR) signaling pathway - cell viability counter screen (AID 1224837); also: nearly all actives have a fitted effect of over 45% in size
# Details: HepG2-CYP2B6-hCAR viability, CellTiter-Fluor, 23 h, co-treated with 50 nM CITCO; series mostly up to 92.4 µM; activity change, negative = cytotoxicity: at the top concentration
# Method in brief: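 Fluorescence from CellTiter-Fluor served as the viability signal. Human hepatoma HepG2 cells stably bearing hCAR and CYP2B6-2.2kb received compound plus CITCO (50 nM final) for 23 hr.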
# % is scaled to controls: 0 for no effect and ±100 for the full control effect; potency is read from the fitted curve at half-maximal effect.
SMILES,"activity change, negative = cytotoxicity",Potency
CCc1cc2c(s1)-n1c(C)nnc1CN=C2c1ccccc1Cl,4.89% [at 42.5 µM],
CNNC,5.44%,
COc1cccc2c1cc([N+](=O)[O-])c1c(C(=O)O)cc3c(c12)OCO3,,27.3 µM (active)
CC(N)=S,0.853%,
CCCSC(=O)N(CCC)CCC,4.18%,
CCN(Cc1ccc(Cl)nc1)/C(=C/[N+](=O)[O-])NC,3.32% [at 42.5 µM],
NC1=NC(=O)C(c2ccccc2)O1 (stereo not drawn),4.47% [at 42.5 µM],
O=C(CCN1CC1)OCC(CO)(COC(=O)CCN1CC1)COC(=O)CCN1CC1,-1.19%,
CCOC(=O)N(C)C(=O)CSP(=S)(OCC)OCC,-8.25%,
CCCCOC(=O)c1ccccc1N,0.0583%,
COc1cc(OC)nc(NC(=O)NS(=O)(=O)c2ncccc2C(=O)N(C)C)n1,-0.519%,
COC(=O)C(c1ccccc1)C1CCCCN1 (stereo not drawn),0.299%,
ClC(Cl)(Cl)C(Cl)(Cl)Cl,4.41%,
CCOP(=S)(OCC)SCSP(=S)(OCC)OCC,6.39%,
CC(=O)Nc1cc([As](=O)(O)O)ccc1O,11% [at 42.5 µM],
CNC(=O)N(C)c1nc2ccccc2s1,7.37%,
COc1cc(OC)nc(Sc2cccc(Cl)c2C(=O)O)n1,1.08%,
Nc1cc(Cl)ccc1O,-6.35%,
CCC(=O)C(CCN(C)C)(c1ccccc1)c1ccccc1,-11.5% [at 42.5 µM],

SMILES,"activity change, negative = cytotoxicity",Potency
CN1CCN(C(=O)O[C@H]2c3nccnc3C(=O)N2c2ccc(Cl)cn2)CC1,0.152% [at 42.5 µM],
N#CCCC#N,5.84%,
CN1CCC(O)(c2ccc(F)cc2)C(C(=O)c2ccc(F)cc2)C1 (stereo not drawn),-16.8% [at 42.5 µM],
Fc1cc(Br)ccc1CBr,3.24% [at 42.5 µM],
CC(=O)CCc1ccc2c(c1)OCO2,0.273%,
CCCCOC(=O)c1ccccc1C(=O)O,0.888%,
CCC1(c2ccccc2)C(=O)NC(=O)NC1=O,0.881%,
c1coc(-c2nc3ccccc3[nH]2)c1,2.47%,
N#CC(O)c1ccccc1 (stereo not drawn),1.58%,
CC(C(O)c1ccccc1)N(C)C/C=C/c1ccccc1 (stereo not drawn),-3.35% [at 42.5 µM],
COP(N)(=S)Oc1ccccc1C(=O)OC(C)C (stereo not drawn),8.59%,
CCCCc1c(C)nc(NCC)[nH]c1=O,0.888%,
CC1CN1P(=O)(N1CC1C)N1CC1C (stereo not drawn),4.89%,
COc1cc(OC)nc(NC(=O)NS(=O)(=O)c2ncccc2OCC(F)(F)F)n1,2.38%,
C1CCC(C2CCCCC2)CC1,-7.2%,
CCS(=O)(=O)CCSP(=O)(OC)OC,-11.3%,
C#CCN1C(=O)COc2cc(F)c(N3C(=O)C4=C(CCCC4)C3=O)cc21,0.831%,
CC1CCCCC1NC(=O)Nc1ccccc1 (stereo not drawn),-3.67%,
NC(=S)C(N)=S,12.9%,

# Target: Nuclear receptor subfamily 1 group I member 3 (Homo sapiens) (UniProt Q14994)
# Sequence (Q14994 whole entry, looked up): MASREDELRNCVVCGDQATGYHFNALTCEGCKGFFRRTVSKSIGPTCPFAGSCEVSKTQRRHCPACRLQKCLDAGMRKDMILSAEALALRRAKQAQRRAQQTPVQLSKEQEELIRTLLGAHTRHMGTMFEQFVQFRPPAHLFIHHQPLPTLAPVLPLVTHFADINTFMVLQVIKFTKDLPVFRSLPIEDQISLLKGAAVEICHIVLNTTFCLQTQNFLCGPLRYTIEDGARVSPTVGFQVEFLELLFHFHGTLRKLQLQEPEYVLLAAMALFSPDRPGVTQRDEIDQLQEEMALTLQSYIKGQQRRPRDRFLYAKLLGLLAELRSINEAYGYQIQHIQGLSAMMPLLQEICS
# Assay: qHTS assay to identify small molecule agonists of the constitutive androstane receptor (CAR) signaling pathway (AID 1224839); also: nearly all actives have a fitted effect of over 15% in size;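 as to activation: HepG2 cells stably carrying human CAR and a CYP2B6 luciferase reporter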
# Details: HepG2 hCAR CYP2B6-luciferase, agonist mode, 24 h; series mostly up to 92.4 µM; activation: at the top concentration
# Method in brief: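 HepG2 cells stably co-transfected with hCAR and a CYP2B6-2.2kb luciferase reporter; compounds at 15 concentrations with 0.75 uM PK11195 present. After 24 hr at 37 C, luciferase read by ONE-Glo luminescence.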
SMILES,activation,Potency
CCc1cc2c(s1)-n1c(C)nnc1CN=C2c1ccccc1Cl,5.57% [at 42.5 µM],
CNNC,3.07%,
COc1cccc2c1cc([N+](=O)[O-])c1c(C(=O)O)cc3c(c12)OCO3,-11.5%,
CC(N)=S,0.0199%,
CCCSC(=O)N(CCC)CCC,-0.103%,
CCN(Cc1ccc(Cl)nc1)/C(=C/[N+](=O)[O-])NC,3.26% [at 42.5 µM],
NC1=NC(=O)C(c2ccccc2)O1 (stereo not drawn),-0.949% [at 42.5 µM],
O=C(CCN1CC1)OCC(CO)(COC(=O)CCN1CC1)COC(=O)CCN1CC1,-0.0674%,
CCOC(=O)N(C)C(=O)CSP(=S)(OCC)OCC,,34.4 µM (active)
COc1cc(OC)nc(NC(=O)NS(=O)(=O)c2ncccc2C(=O)N(C)C)n1,-1.73%,
COC(=O)C(c1ccccc1)C1CCCCN1 (stereo not drawn),-1.79%,
CCOP(=S)(OCC)SCSP(=S)(OCC)OCC,,27.3 µM (active)
CC(=O)Nc1cc([As](=O)(O)O)ccc1O,0.364% [at 42.5 µM],
CNC(=O)N(C)c1nc2ccccc2s1,,24.3 µM (active)
COc1cc(OC)nc(Sc2cccc(Cl)c2C(=O)O)n1,-1.78%,
Nc1cc(Cl)ccc1O,,52.7 µM (active)
CCC(=O)C(CCN(C)C)(c1ccccc1)c1ccccc1,8.89% [at 42.5 µM],
CN1CCN(C(=O)O[C@H]2c3nccnc3C(=O)N2c2ccc(Cl)cn2)CC1,-1.83% [at 42.5 µM],

SMILES,activation,Potency
CN1CCC(O)(c2ccc(F)cc2)C(C(=O)c2ccc(F)cc2)C1 (stereo not drawn),5.87% [at 42.5 µM],
Fc1cc(Br)ccc1CBr,-0.49% [at 42.5 µM],
CC(=O)CCc1ccc2c(c1)OCO2,8.87%,
CCCCOC(=O)c1ccccc1C(=O)O,-0.307%,
CCC1(c2ccccc2)C(=O)NC(=O)NC1=O,1.69%,
c1coc(-c2nc3ccccc3[nH]2)c1,,7.7 µM (active)
N#CC(O)c1ccccc1 (stereo not drawn),4.68%,
CC(C(O)c1ccccc1)N(C)C/C=C/c1ccccc1 (stereo not drawn),2.82% [at 42.5 µM],
COP(N)(=S)Oc1ccccc1C(=O)OC(C)C (stereo not drawn),,30.6 µM (active)
CCCCc1c(C)nc(NCC)[nH]c1=O,7.9%,
CC1CN1P(=O)(N1CC1C)N1CC1C (stereo not drawn),0.448%,
COc1cc(OC)nc(NC(=O)NS(=O)(=O)c2ncccc2OCC(F)(F)F)n1,-3.17%,
C1CCC(C2CCCCC2)CC1,-1.33%,
CCS(=O)(=O)CCSP(=O)(OC)OC,11.6%,
C#CCN1C(=O)COc2cc(F)c(N3C(=O)C4=C(CCCC4)C3=O)cc21,,48.6 µM (active)
CC1CCCCC1NC(=O)Nc1ccccc1 (stereo not drawn),,30.6 µM (active)
NC(=S)C(N)=S,-0.714%,
